# Laboratory results taken from the supplement of paper PMC10646978.
# ± gives the standard deviation.
# Tests used:
# Details in all cases: modulator concentration 10 µM
# [1] = system: RAW-Dual (murine macrophage reporter line); assay: NF-kB reporter (SEAP) activity fold change vs agonist alone; higher = enhanced NF-kB activity
# How it was run: (§1)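 RAW-Dual murine macrophage reporter cells were seeded at 50 000 per well in 384-well plates and pre-incubated 1 hour at 37 °C with compound pin-transferred to 10 μM final. After 1 hour, a PRR agonist was added and cells incubated overnight. Supernatant NF-κB (SEAP, QUANTI-Blue, 620 nm absorbance) and IRF (Lucia luciferase, QUANTI-Luc, luminescence) signals were divided by the mean agonist-only control on the same plate to give fold change. Two replicate plates were averaged, with errors by propagation.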
# [2] = system: RAW-Dual (murine macrophage reporter line); assay: IRF reporter (Lucia luciferase) activity fold change vs agonist alone; higher = enhanced IRF activity
# How it was run: as §1
# [3] = system: RAW-Dual (murine macrophage reporter line); assay: viability score (confluency relative to resting cells, overnight) (fraction); higher = more viable, active = viable (0.7 or more)
# How it was run: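 RAW-Dual macrophages in 384-well plates were incubated overnight with compound, final concentration 10 μM. Confluency images from IncuCyte were processed in IncuCyte software into two masks covering all imaged wells. The viability score is each well's confluency relative to resting cells, and a compound met the cutoff when both masks exceeded 70% of resting cells.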
# [4] = agonist: CpG ODN 1826 0.5 ug/mL
Compound,"NF-kB reporter [1, 4]",NF-kB reporter ([1]; agonist: LPS 0.1 ug/mL),NF-kB reporter ([1]; agonist: MPLA […]),IRF reporter ([2]; agonist: 3'3'-cGAMP 10 ug/mL),IRF reporter ([2]; agonist: LPS 0.1 ug/mL),IRF reporter ([2]; agonist: MPLA […]),viability score [3]
CN(C)CC(c1ccc(O)cc1)C1(O)CCCCC1 (configuration not stated),0.971 ± 0.16,1.07 ± 0.26,0.893 ± 0.054,0.897 ± 0.045,1.44 ± 0.32,1.17 ± 0.092,0.992 (active)
O=C(CC1(Cc2ccc(I)cc2)C(=O)c2ccccc2C1=O)c1ccccc1,0.803 ± 0.073,0.876 ± 0.046,1.02 ± 0.091,0.953 ± 0.044,1.42 ± 0.12,1.59 ± 0.17,0.996 (active)
CCOc1ccccc1OCCCCOc1cccc(Br)c1,0.728 ± 0.06,1.05 ± 0.075,0.968 ± 0.067,1.19 ± 0.031,1.49 ± 0.24,1.2 ± 0.2,1 (active)
O=C(O)CSCC(=O)NC1CCSC1=O (configuration not stated),0.824 ± 0.065,0.898 ± 0.11,1.04 ± 0.12,1.01 ± 0.06,1.36 ± 0.13,1.5 ± 0.15,1 (active)
CC1CCc2c(N3CCC(O)CC3)c(F)cc3c(=O)c(C(=O)O)cn1c23 (configuration not stated),0.975 ± 0.091,0.889 ± 0.051,0.992 ± 0.051,1.03 ± 0.077,0.897 ± 0.046,0.946 ± 0.11,0.995 (active)
Cc1nc2sccn2c(=O)c1CCN1CCC(=C(c2ccc(F)cc2)c2ccc(F)cc2)CC1,0.91 ± 0.1,1 ± 0.061,0.901 ± 0.053,0.92 ± 0.056,1.12 ± 0.18,1.01 ± 0.15,1 (active)
CC1=C(C(=O)OCCN(Cc2ccccc2)c2ccccc2)C(c2cccc([N+](=O)[O-])c2)C(P2(=O)OCC(C)(C)CO2)=C(C)N1 (configuration not stated),0.86 ± 0.2,0.475 ± 0.024,0.543 ± 0.034,0.555 ± 0.028,0.917 ± 0.15,0.736 ± 0.074,1 (active)
CCc1ccc2nc(NCCCN3CCOCC3)sc2c1,0.924 ± 0.057,1.02 ± 0.083,0.971 ± 0.058,0.866 ± 0.04,1.19 ± 0.27,1.3 ± 0.34,0.99 (active)
O=C(O)C1C(c2ccccc2)C(C(=O)OCc2ccccc2)C1c1ccccc1 (configuration not stated),0.926 ± 0.089,1.09 ± 0.062,1.05 ± 0.079,1.03 ± 0.078,1.24 ± 0.087,1.03 ± 0.076,1.01 (active)
N#Cc1cc(OC2CCSC2)nc2ccccc12 (configuration not stated),1.04 ± 0.067,1.05 ± 0.095,1.18 ± 0.065,0.935 ± 0.071,0.959 ± 0.045,1.15 ± 0.16,1 (active)
CC(C)(C)C1CCc2c(sc(NC(=O)c3ccc(Cl)cc3)c2C(N)=O)C1 (configuration not stated),1.02 ± 0.086,1.05 ± 0.093,0.91 ± 0.081,0.961 ± 0.043,1.55 ± 0.23,1.16 ± 0.089,1.01 (active)
O=C(C=Cc1ccc(Cl)c(Cl)c1)c1ccc2ccccc2c1O,1.09 ± 0.1,1.06 ± 0.07,0.935 ± 0.085,0.96 ± 0.041,1.57 ± 0.23,1.25 ± 0.077,1.01 (active)
CC(C)(C)c1ccc(=O)n(CC2CN(S(C)(=O)=O)C2)n1,0.983 ± 0.097,1.13 ± 0.095,0.918 ± 0.092,1.02 ± 0.058,1.15 ± 0.1,1.1 ± 0.34,1.01 (active)
CCCCOc1ccc(S(=O)(=O)NCCCn2ccnc2)cc1,0.946 ± 0.078,1.18 ± 0.089,1.21 ± 0.071,1.07 ± 0.038,1.84 ± 0.13,1.58 ± 0.2,0.987 (active)
CCCCC(=O)N(Cc1ccc(-c2ccccc2-c2nn[nH]n2)cc1)C(C(=O)O)C(C)C (configuration not stated),1.12 ± 0.27,0.965 ± 0.081,1.02 ± 0.082,0.71 ± 0.055,1.03 ± 0.14,1.04 ± 0.2,1 (active)
CCOC(=O)C1=C(C)NC(C)=C(C(=O)OCC)C1c1ccc(OC)cc1,0.973 ± 0.088,1.05 ± 0.066,1.02 ± 0.068,1.17 ± 0.044,0.867 ± 0.081,0.987 ± 0.27,0.946 (active)
CCCCN(Cc1ccccc1)C(=O)C1CCN(Cc2c(F)cccc2Cl)CC1,0.378 ± 0.034,1.09 ± 0.09,0.757 ± 0.056,1.01 ± 0.029,1.69 ± 0.27,1.36 ± 0.25,0.617 (inactive)
O=C(O)CC(C(=O)O)N1C(=O)C(=C2C(=O)Nc3ccc(Br)cc32)SC1=S (configuration not stated),0.775 ± 0.28,1.05 ± 0.11,0.837 ± 0.069,0.894 ± 0.036,1.24 ± 0.15,1.59 ± 0.4,0.995 (active)
CCc1c(C)nc(-n2nc(C)cc2NC(=O)CSCc2ccccc2)[nH]c1=O,0.901 ± 0.056,0.603 ± 0.082,0.885 ± 0.038,0.973 ± 0.065,1.22 ± 0.078,1.07 ± 0.099,1.02 (active)
CN1CCN(c2ccc(C(=O)Nc3n[nH]c4ccc(Cc5cc(F)cc(F)c5)cc34)c(NC3CCOCC3)c2)CC1,0.971 ± 0.043,1.21 ± 0.097,1.87 ± 0.11,0.129 ± 0.0061,0.482 ± 0.14,0.465 ± 0.13,0.947 (active)
Cc1cccc(Oc2ccc(NC(=O)c3ccco3)cc2)c1,0.777 ± 0.18,0.981 ± 0.081,1 ± 0.095,0.516 ± 0.037,1.07 ± 0.24,1.27 ± 0.14,0.97 (active)
CCC1=C(C)CN(C(=O)NCCc2ccc(S(=O)(=O)NC(=O)N[C@H]3CC[C@H](C)CC3)cc2)C1=O,1.08 ± 0.085,1.08 ± 0.062,1.03 ± 0.066,1.22 ± 0.23,0.95 ± 0.067,0.915 ± 0.14,0.996 (active)
Nc1ccn(C2OC(CO)C(O)C2O)c(=O)n1 (configuration not stated),1 ± 0.082,0.875 ± 0.092,1.49 ± 0.44,0.96 ± 0.052,1.25 ± 0.2,1.26 ± 0.27,1.03 (active)
CC1(C)CC(=O)C2=C(C1)OC(N)=C(C#N)C2C1CCCCC1 (configuration not stated),0.983 ± 0.076,0.926 ± 0.12,0.929 ± 0.093,0.987 ± 0.089,1.33 ± 0.22,1.47 ± 0.19,1.01 (active)
O=C(C=Cc1cccnc1)c1cc2ccc1CCc1ccc(cc1)CC2,1.03 ± 0.058,0.76 ± 0.071,0.752 ± 0.05,0.639 ± 0.023,0.998 ± 0.063,1.03 ± 0.35,1.01 (active)
COC(=O)/C=C/C(=O)OC,1.2 ± 0.17,1.06 ± 0.17,1.01 ± 0.064,0.61 ± 0.019,1.19 ± 0.28,1.09 ± 0.12,1 (active)
